From PubChem BioAssay (NCI)
The panel holds about 83,000 compounds, 20% with a hit somewhere; the sample as a whole holds those more often.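 Assay: single dose, 48 h. Readout: percent growth (0 = no net growth; negative = cell death). Active: <10.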 Calls of active or inactive are those of the source.

test system: SNB-19 CNS; assay: NCI-60 one-dose screen, 48 h (100 = growth as untreated, 0 = no growth, -100 = all killed); conditions: 10 µM

Row | SMILES | growth
1 | COc1cc(-c2nn3c(/C=C4/C(=O)Nc5ccccc54)c(-c4ccc(C)cc4)nc3s2)cc(OC)c1OC | 87.8% (inactive)
2 | CCCCC/C=C/C(=O)CCc1ccc(O)c(OC)c1 | 87.1% (inactive)
3 | Cc1c(Cl)cccc1NC(=O)c1sc2nc3c(cc2c1N)C(=O)CCC3 | 45.4% (inactive)
4 | CSc1cc(SC)ncn1 | 91% (inactive)
5 | O=C(Nc1ccc(CN2CCc3nc4cc(O)c(O)cc4cc32)cc1)c1ccc(Cl)c(Cl)c1 | 96.7% (inactive)
6 | COc1ccc(-c2cc(/C=C/C(=O)c3cc(OC)c(OC)c(OC)c3)[nH]n2)cc1OC | 25.5% (inactive)
7 | O=C1NC(=O)N(Cc2ccccc2)CC1Br (stereo not drawn) | 90.6% (inactive)
8 | O=C(Nc1ccncc1)C(=O)c1cn(S(=O)(=O)c2cccc(Cl)c2)c2ccccc12 | 89.8% (inactive)
9 | CCOC(=O)C(=Cc1ccc(Br)cc1)C(=O)OCC | 63.1% (inactive)
10 | COc1cc(-c2cc(/C=C3\C(=O)Nc4ccc(Cl)cc43)[nH]n2)cc(OC)c1OC | 49.9% (inactive)
11 | CC(C)(C)NC/C(=C\c1ccccc1)C(=O)c1ccccc1 | 66.1% (inactive)
12 | Cc1cc(N(CCCNc2ccnc3cc(Cl)ccc23)Cc2cccs2)nc(Cl)n1 | 76.1% (inactive)
13 | Nc1nc(N)c2c(ccc3nccc32)[nH]1 | 62.4% (inactive)
14 | CCCC(F)C(=O)O (stereo not drawn) | 102% (inactive)
15 | Cn1c(N)c(N=Nc2ccc(S(=O)(=O)Nc3nccs3)cc2)c(=O)n(C)c1=O | 104% (inactive)
16 | COc1cc(-c2cc(/C=C/C(=O)c3ccc(Cl)c(Cl)c3)[nH]n2)cc(OC)c1OC | 68% (inactive)
17 | Nc1ccccc1NC(=O)CCCCC(=O)Nc1ccc2c(c1)/C(=C/c1ccc[nH]1)C(=O)N2 | 76.4% (inactive)
18 | COc1cc(-c2cc(/C=C/C(=O)c3ccc(N)cc3)[nH]n2)cc(OC)c1OC | 36.6% (inactive)
19 | O=C(O)CC(Cl)C(Cl)CC(=O)O (stereo not drawn) | 103% (inactive)
20 | Nc1nc(N)c(NC(=O)CNc2ccc(C(=O)O)cc2)c(N)n1 | 105% (inactive)

Row | SMILES | growth
21 | COc1ccc(/C=C2/CN(CCC#N)C/C(=C\c3ccc(OC)cc3)C2=O)cc1 | 59.6% (inactive)
22 | CCCCCC(=O)c1ccc(OCCCN2CCN(C(=O)OCC)CC2)cc1 | 95.9% (inactive)
23 | O=C(Nc1ccc(Cl)c(Cl)c1)Nc1c(Oc2ccc(Cl)c(Cl)c2)ccc(Cl)c1S(=O)(=O)O | 48.3% (inactive)
24 | COc1cc(/C=C2\CCCC3=C2N=C2SC=NN2C3c2cc(OC)c(OC)c(OC)c2)cc(OC)c1OC (stereo not drawn) | 46.4% (inactive)
25 | CCC(=O)N1C/C(=C/c2ccc(OC)cc2)C(=O)/C(=C/c2ccc(OC)cc2)C1 | 68.2% (inactive)
26 | O=C(c1ccc(Cl)cc1Cl)N1CCOCC1 | 103% (inactive)
27 | O=C(CC(C(=O)c1ccccc1)N1CCOCC1)c1ccccc1 (stereo not drawn) | 95.6% (inactive)
28 | COc1ccc2c(c1)O/C(=C\c1ccc([N+](=O)[O-])o1)C2=O | 59.7% (inactive)
29 | COc1cc(Cl)cc(-c2nn(-c3cccc(NC(=O)Nc4cc(C(F)(F)F)cc(C(F)(F)F)c4)c3)cc2-c2ccncc2)c1 | 26.1% (inactive)
30 | CCCCCCCCCCCCCCCCN(C(C)c1ccccc1)S(=O)(=O)c1ccc(OC)c(N)c1 (stereo not drawn) | 120% (inactive)
31 | C#Cc1ccc(-n2c(/C=C/c3ccc4ccccc4c3)nc3ncccc3c2=O)cc1 | 75.3% (inactive)
32 | CCN(CC)CCNC(=O)c1ccc(NC(C)=O)cc1 | 98.1% (inactive)
33 | COc1cc(C(=O)/C=C/c2cc(-c3cc(OC)c(OC)c(OC)c3)n[nH]2)cc(OC)c1OC | 55.4% (inactive)
34 | COc1cc(C)ccc1C(=O)c1ccc(C)cc1OC | 43.4% (inactive)
35 | O=C(Nc1cccc(Br)c1)c1cc(=O)[nH]c2ccccc12 | 97.9% (inactive)
36 | N=C(N)c1ccc(-c2ccc(-c3cccs3)o2)cc1 | 73.7% (inactive)
37 | CC(=O)N1C/C(=C/c2ccc(Cl)cc2)C(=O)/C(=C/c2ccc(Cl)cc2)C1 | 15% (inactive)
38 | Cc1ccc(C(=O)Nc2cccc(F)c2)cc1NC(=O)C1(c2ncnc3[nH]ccc23)CC1 | 120% (inactive)
39 | COc1ccc(OC)c(NC(=O)c2sc3nc4c(cc3c2N)C(=O)CCC4)c1 | 82.2% (inactive)

test system: U251 CNS; assay: as above; conditions: 10 µM

Row | SMILES | growth
40 | COc1cc(-c2nn3c(/C=C4/C(=O)Nc5ccccc54)c(-c4ccc(C)cc4)nc3s2)cc(OC)c1OC | 65.2% (inactive)
41 | CCCCC/C=C/C(=O)CCc1ccc(O)c(OC)c1 | 79.6% (inactive)
42 | Cc1c(Cl)cccc1NC(=O)c1sc2nc3c(cc2c1N)C(=O)CCC3 | 7.51% (active)
43 | CSc1cc(SC)ncn1 | 108% (inactive)
44 | O=C(Nc1ccc(CN2CCc3nc4cc(O)c(O)cc4cc32)cc1)c1ccc(Cl)c(Cl)c1 | 105% (inactive)
45 | COc1ccc(-c2cc(/C=C/C(=O)c3cc(OC)c(OC)c(OC)c3)[nH]n2)cc1OC | -77.6% (active)
46 | O=C1NC(=O)N(Cc2ccccc2)CC1Br (stereo not drawn) | 59.6% (inactive)
47 | O=C(Nc1ccncc1)C(=O)c1cn(S(=O)(=O)c2cccc(Cl)c2)c2ccccc12 | 61.2% (inactive)
48 | CCOC(=O)C(=Cc1ccc(Br)cc1)C(=O)OCC | -46% (active)
49 | COc1cc(-c2cc(/C=C3\C(=O)Nc4ccc(Cl)cc43)[nH]n2)cc(OC)c1OC | 32.1% (inactive)
50 | CC(C)(C)NC/C(=C\c1ccccc1)C(=O)c1ccccc1 | -18.1% (active)
51 | Cc1cc(N(CCCNc2ccnc3cc(Cl)ccc23)Cc2cccs2)nc(Cl)n1 | 40% (inactive)
52 | Nc1nc(N)c2c(ccc3nccc32)[nH]1 | 36% (inactive)
53 | CCCC(F)C(=O)O (stereo not drawn) | 95.9% (inactive)
54 | Cn1c(N)c(N=Nc2ccc(S(=O)(=O)Nc3nccs3)cc2)c(=O)n(C)c1=O | 99.2% (inactive)
55 | COc1cc(-c2cc(/C=C/C(=O)c3ccc(Cl)c(Cl)c3)[nH]n2)cc(OC)c1OC | 43.8% (inactive)
56 | Nc1ccccc1NC(=O)CCCCC(=O)Nc1ccc2c(c1)/C(=C/c1ccc[nH]1)C(=O)N2 | 48.5% (inactive)
57 | COc1cc(-c2cc(/C=C/C(=O)c3ccc(N)cc3)[nH]n2)cc(OC)c1OC | -58.4% (active)
58 | O=C(O)CC(Cl)C(Cl)CC(=O)O (stereo not drawn) | 98.6% (inactive)
59 | Nc1nc(N)c(NC(=O)CNc2ccc(C(=O)O)cc2)c(N)n1 | 105% (inactive)

Row | SMILES | growth
60 | COc1ccc(/C=C2/CN(CCC#N)C/C(=C\c3ccc(OC)cc3)C2=O)cc1 | -28.3% (active)
61 | CCCCCC(=O)c1ccc(OCCCN2CCN(C(=O)OCC)CC2)cc1 | 98.2% (inactive)
62 | O=C(Nc1ccc(Cl)c(Cl)c1)Nc1c(Oc2ccc(Cl)c(Cl)c2)ccc(Cl)c1S(=O)(=O)O | 22.1% (inactive)
63 | COc1cc(/C=C2\CCCC3=C2N=C2SC=NN2C3c2cc(OC)c(OC)c(OC)c2)cc(OC)c1OC (stereo not drawn) | 8.08% (active)
64 | CCC(=O)N1C/C(=C/c2ccc(OC)cc2)C(=O)/C(=C/c2ccc(OC)cc2)C1 | 4.41% (active)
65 | O=C(c1ccc(Cl)cc1Cl)N1CCOCC1 | 105% (inactive)
66 | O=C(CC(C(=O)c1ccccc1)N1CCOCC1)c1ccccc1 (stereo not drawn) | 88% (inactive)
67 | COc1ccc2c(c1)O/C(=C\c1ccc([N+](=O)[O-])o1)C2=O | 9.08% (active)
68 | COc1cc(Cl)cc(-c2nn(-c3cccc(NC(=O)Nc4cc(C(F)(F)F)cc(C(F)(F)F)c4)c3)cc2-c2ccncc2)c1 | -58% (active)
69 | CCCCCCCCCCCCCCCCN(C(C)c1ccccc1)S(=O)(=O)c1ccc(OC)c(N)c1 (stereo not drawn) | 100% (inactive)
70 | C#Cc1ccc(-n2c(/C=C/c3ccc4ccccc4c3)nc3ncccc3c2=O)cc1 | 43.2% (inactive)
71 | CCN(CC)CCNC(=O)c1ccc(NC(C)=O)cc1 | 93.9% (inactive)
72 | COc1cc(C(=O)/C=C/c2cc(-c3cc(OC)c(OC)c(OC)c3)n[nH]2)cc(OC)c1OC | -57.9% (active)
73 | COc1cc(C)ccc1C(=O)c1ccc(C)cc1OC | 18.3% (inactive)
74 | O=C(Nc1cccc(Br)c1)c1cc(=O)[nH]c2ccccc12 | 91.5% (inactive)
75 | N=C(N)c1ccc(-c2ccc(-c3cccs3)o2)cc1 | 12.4% (inactive)
76 | CC(=O)N1C/C(=C/c2ccc(Cl)cc2)C(=O)/C(=C/c2ccc(Cl)cc2)C1 | -76.8% (active)
77 | Cc1ccc(C(=O)Nc2cccc(F)c2)cc1NC(=O)C1(c2ncnc3[nH]ccc23)CC1 | 93.6% (inactive)
78 | COc1ccc(OC)c(NC(=O)c2sc3nc4c(cc3c2N)C(=O)CCC4)c1 | 94.5% (inactive)
